# In the supplement of paper PMC6555819:
# Columns and labels:
# Assay in all cases: PBM binding z-score (relative to random genomic background probes); higher = stronger binding; sequences stand for … in GC…GCGATTGACAGCGTAGAATGAAGG
# [1] = test system: FXR:RXRa (NR concentration 270 nM, RXRa partner concentration 90 nM)
# Summary of the method: (§1)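 Ligand-free nuclear receptor dimers were applied to custom Agilent 4×180K protein-binding microarrays whose double-stranded probes carried direct-repeat seeds, single-nucleotide variants, half-site ablations and random human genomic background sequences in 34-nt variable regions. Incubation lasted 1 h. Binding z-scores were computed against the random background probes from regression-normalized fluorescence.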
# [2] = test system: LXRa:RXRa (NR concentration 270 nM, RXRa partner concentration 90 nM)
# Summary of the method: as §1
# [3] = test system: LXRa homodimer (NR concentration 270 nM)
# Summary of the method: as §1
# [4] = test system: LXRb:RXRa (NR concentration 270 nM, RXRa partner concentration 90 nM)
# Summary of the method: as §1
# [5] = test system: LXRb homodimer (NR concentration 270 nM)
# Summary of the method: as §1
# [6] = test system: PPARa:RXRa (NR concentration 270 nM, RXRa partner concentration 90 nM)
# Summary of the method: as §1
# [7] = test system: PPARg:RXRa (NR concentration 180 nM, RXRa partner concentration 90 nM)
# Summary of the method: as §1
# [8] = test system: PPARg:RXRa 270nM:90nM, anti-RXR (NR concentration 270 nM, RXRa partner concentration 90 nM)
# Summary of the method: as §1
# [9] = test system: PPARg:RXRa 30nM:10nM, anti-RXR (NR concentration 30 nM, RXRa partner concentration 10 nM)
# Summary of the method: as §1
# [10] = test system: PPARg:RXRa 90nM:30nM, anti-RXR (NR concentration 90 nM, RXRa partner concentration 30 nM)
# Summary of the method: as §1
# [11] = test system: PPARg:RXRa DBDmut IVT, anti-RXR (DBD mutation: RXRa K156A/R161A, NR concentration 270 nM, RXRa partner concentration 90 nM)
# Summary of the method: as §1
# [12] = test system: PPARg:RXRa IVT, anti-PPARg (NR concentration 270 nM, RXRa partner concentration 90 nM)
# Summary of the method: as §1
# [13] = test system: PPARg DBDmut:RXRa IVT, anti-PPARg (DBD mutation: PPARg1 K132A/R137A, NR concentration 270 nM, RXRa partner concentration 90 nM)
# Summary of the method: as §1
# [14] = test system: PPARg DBDmut IVT, anti-PPARg (DBD mutation: PPARg1 K132A/R137A, NR concentration 270 nM)
# Summary of the method: as §1
# [15] = test system: PPARg homodimer (NR concentration 180 nM)
# Summary of the method: as §1
# [16] = test system: PXR:RXRa (NR concentration 270 nM, RXRa partner concentration 90 nM)
# Summary of the method: as §1
# [17] = test system: PXR homodimer (NR concentration 270 nM)
# Summary of the method: as §1
# [18] = test system: RARa:RXR (NR concentration 270 nM, RXRa partner concentration 90 nM)
# Summary of the method: as §1
# [19] = test system: RARa homodimer (NR concentration 270 nM)
# Summary of the method: as §1
# [20] = test system: RARb:RXRa (NR concentration 270 nM, RXRa partner concentration 90 nM)
# Summary of the method: as §1
Sequence,PBM binding z-score [1],PBM binding z-score [2],PBM binding z-score [3],PBM binding z-score [4],PBM binding z-score [5],PBM binding z-score [6],PBM binding z-score [7],PBM binding z-score [8],PBM binding z-score [9],PBM binding z-score [10],PBM binding z-score [11],PBM binding z-score [12],PBM binding z-score [13],PBM binding z-score [14],PBM binding z-score [15],PBM binding z-score [16],PBM binding z-score [17],PBM binding z-score [18],PBM binding z-score [19],PBM binding z-score [20]
CAAAGTAGGTCACAGAGGTCAAAGTCCGTGCGTA,7.06,6.7,7.7,6.5,2.52,6.75,10.4,8.33,7.56,8.58,8.54,8.94,1.99,2.62,4.88,6.71,10.8,7.4,2.67,5.14
AGAACGATGGCACGCTGAGTTGATAGCAGAGTAG,-0.77,-0.938,-0.952,-0.881,-1.06,-0.687,0.523,-0.439,-0.196,-0.443,-0.571,-0.274,0.264,-0.833,0.102,-0.552,-0.384,-0.792,-0.387,-0.628
TCTTGGAGATCAAGCAGGTTAAGAAAGCCTGAGT,0.463,0.405,-0.249,0.297,-0.658,1.09,-0.253,1.39,2.35,1.84,1.33,-0.158,-0.0417,-0.978,-0.522,0.538,0.0928,0.684,-0.244,0.272
ACTATTAGTTGAGACGTGGGCAACCGATAGGTTG,-0.344,-0.403,-0.444,-0.738,0.00492,-1.07,0.429,-0.3,-0.0556,-0.44,-0.218,-0.152,0.175,0.352,-0.426,-0.64,-0.53,-0.914,-0.357,-0.226
CCGACTTGGGCAGAAAGGTTACCATACCATCCGG,0.0234,0.228,-0.275,0.646,-1.09,1.44,1.06,1.64,0.23,0.892,-0.147,-0.369,-0.764,-1.15,0.811,0.592,-0.331,1.16,-0.0756,1.12
TATACAGGGTCATAGGCCAGAGTACGAATGTCGA,6.89,6,1.98,4.45,1.7,5.81,7.21,6.45,3.76,5.8,2.32,4.47,2.52,2.28,2.09,4,0.517,5.18,1.43,4.25
